Compound activity: PubChem BioAssay, several laboratories
A selection: hits, their analogues and other compounds. The true share with any hit is near 1.1%.
LRH-1 inv ag: inverse agonists of human LRH-1 (NR5A2). AID 602396. HEK293T StAR-luciferase reporter, LRH-1 transfected, 24 h. inhibition, % at 3.6 µM. O00482. 360,000 tested, 0.13% active;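 active = inhibition above the mean inhibition of all tested compounds plus 3 SD, cut at about 73% in these data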;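 note: 0% = DMSO wells and 100% = reporter-only cells lacking LRH-1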
SRC3 inh: inhibits human SRC3 coactivator | Q9Y6Q9 | 360,000 tested, 0.17% active | inhibition, % at 3.6 µM | AID 588352 | HEK293 GAL4-SRC3 luciferase reporter, luminescence;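 active = inhibition above a per-campaign cutoff, the mean of all compounds plus 3 SD, cut at about 60% in these data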;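 note: 0% = DMSO-treated cells and 100% = gossypol-treated cells at 36 µM; higher means less SRC3-driven luciferase light from the GAL4 reporter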
NCOA1 inh: human NCOA1 inhibition | Q15788 | HEK293 GAL4-SRC1 luciferase reporter, luminescence | inhibition, % at 3.6 µM | 360,000 tested, 0.12% active;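 active = inhibition above the campaign mean plus 3 SD, with each screening campaign given its own cutoff, cut at about 60% in these data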;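 note: 0% = DMSO treated cells and 100% = gossypol at 36 µM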
Gli-Sufu antag: blocks Gli-Sufu signaling in a luciferase reporter; Sufu-KO-LIGHT fibroblasts, Gli luciferase reporter luminescence; 340,000 tested, 0.74% active; inhibition, % at 5 µM;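 active = inhibition above about 55%, limit read from the data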;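 note: 0% = DMSO-treated cells and 100% = wells with medium but no cells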
Shn3 inh set2: Schnurri-3 reporter inhibition in Clone20 osteoblasts; inhibition, % at 12.5 µM; AID 588674; Clone20 osteoblast Shn3 3'UTR firefly luciferase, 24 h; 360,000 tested, 0.52% active;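 active = mean inhibition of at least 75% with every replicate also reaching 75%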;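 note: 0% = median of neutral control wells and 100% = pilot-screen positive control compound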
SRC2 inh: human SRC2 (NCOA2) inhibition; 370,000 tested, 0.17% active; inhibition, % at 9 µM; HEK293 GAL4-SRC2 luciferase reporter, luminescence; Q15596;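 active = inhibition above the mean inhibition of all tested compounds plus 3 SD, set per campaign, cut at about 52% in these data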;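 note: 0% = DMSO treated cells and 100% = cells given Gossypol at 36 µM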
Target sequence (Q15596 whole entry, looked up, the tested form may be a part): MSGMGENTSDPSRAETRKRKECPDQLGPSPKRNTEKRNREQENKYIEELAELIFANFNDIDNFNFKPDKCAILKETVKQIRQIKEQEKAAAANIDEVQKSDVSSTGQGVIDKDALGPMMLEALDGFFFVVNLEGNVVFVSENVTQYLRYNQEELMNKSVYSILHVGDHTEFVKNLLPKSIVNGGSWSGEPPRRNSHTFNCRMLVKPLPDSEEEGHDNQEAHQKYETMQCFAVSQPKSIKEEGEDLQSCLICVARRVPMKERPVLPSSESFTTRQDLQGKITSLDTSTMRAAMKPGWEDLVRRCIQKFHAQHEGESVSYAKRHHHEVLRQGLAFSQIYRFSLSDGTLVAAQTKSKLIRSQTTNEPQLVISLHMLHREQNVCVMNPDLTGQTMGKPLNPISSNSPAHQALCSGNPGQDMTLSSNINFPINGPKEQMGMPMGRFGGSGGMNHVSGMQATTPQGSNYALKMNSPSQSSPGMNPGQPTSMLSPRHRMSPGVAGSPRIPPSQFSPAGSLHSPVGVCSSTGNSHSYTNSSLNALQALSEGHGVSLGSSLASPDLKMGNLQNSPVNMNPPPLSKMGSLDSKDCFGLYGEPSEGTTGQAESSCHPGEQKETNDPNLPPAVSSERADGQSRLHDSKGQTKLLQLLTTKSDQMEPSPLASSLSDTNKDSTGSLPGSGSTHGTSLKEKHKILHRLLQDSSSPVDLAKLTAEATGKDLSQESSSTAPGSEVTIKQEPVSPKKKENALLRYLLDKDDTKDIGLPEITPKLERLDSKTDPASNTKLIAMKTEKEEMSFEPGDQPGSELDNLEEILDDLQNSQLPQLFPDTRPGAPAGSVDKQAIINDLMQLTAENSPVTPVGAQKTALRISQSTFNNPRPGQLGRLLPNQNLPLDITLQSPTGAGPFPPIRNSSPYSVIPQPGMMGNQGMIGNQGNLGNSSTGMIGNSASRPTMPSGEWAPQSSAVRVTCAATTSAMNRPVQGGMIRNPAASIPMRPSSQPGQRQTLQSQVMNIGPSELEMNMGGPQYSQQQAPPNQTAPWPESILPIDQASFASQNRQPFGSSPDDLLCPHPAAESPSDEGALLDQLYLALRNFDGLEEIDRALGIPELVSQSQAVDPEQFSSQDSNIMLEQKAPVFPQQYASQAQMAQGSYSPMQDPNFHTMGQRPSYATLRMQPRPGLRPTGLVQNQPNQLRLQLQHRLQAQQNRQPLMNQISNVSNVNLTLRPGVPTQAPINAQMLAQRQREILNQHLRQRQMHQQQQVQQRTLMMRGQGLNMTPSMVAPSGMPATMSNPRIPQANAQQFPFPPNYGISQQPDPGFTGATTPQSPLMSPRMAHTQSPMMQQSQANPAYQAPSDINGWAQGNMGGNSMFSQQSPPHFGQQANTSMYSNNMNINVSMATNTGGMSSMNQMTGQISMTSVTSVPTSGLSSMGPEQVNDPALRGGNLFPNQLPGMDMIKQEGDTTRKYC
Starred values were filed as active, the others as inactive; nt = no result shown.

SMILES	LRH-1 inv ag	SRC3 inh	NCOA1 inh	Gli-Sufu antag	Shn3 inh set2	SRC2 inh
CCC(=O)[C@@H](C)[C@@H](O)[C@H](C)C[C@@H](C)C1OC(=O)C[C@@]2(O)CC=C(C)C(O2)C(C)=CCCC[C@H](O[C@H]2C[C@@H](OC(N)=O)[C@H](O)[C@@H](C)O2)C=C[C@H](C)C[C@H]1C (some centres not stated)	85.5*	nt	nt	nt	nt	nt
CCOc1ccc(-c2c(C)n(-c3ccc(OCC)cc3)c3[n+]2CCCCC3)cc1	88.3*	81.9*	74.5*	88.2*	88.1*	33.1
Cc1ccc(-c2cc(-c3ccc(C)cc3)[n+](-c3ccccc3)c(-c3ccc(C)cc3)c2)cc1	93.3*	78.6*	65.3*	91.0*	94.2*	nt
O=[N+]([O-])c1ccc(N2CCOCC2)c2c1no[n+]2[O-]	91.7*	91.4*	77.6*	nt	60.6	97.0*
CC(=O)OC1CC(OC2C(O)CC(OC3C(O)CC(OC4CCC5(C)C(CCC6C5CCC5(C)C(C7=CC(=O)OC7)C(O)CC65O)C4)OC3C)OC2C)OC(C)C1OC1OC(CO)C(O)C(O)C1O (configuration not stated)	98.4*	81.5*	84.4*	-1.2	8.1	38.1
CC1OC(OC2C(O)CC(OC3C(O)CC(OC4CCC5(C)C(CCC6C5CCC5(C)C(C7=CC(=O)OC7)C(O)CC65O)C4)OC3C)OC2C)CC(O)C1O (configuration not stated)	34.8	49.0	35.2	5.8	2.0	9.1
CCCCCN1C(=O)c2cc(OC)ccc2[C@@]2(C(=O)OCC)Cc3cc(Cl)ccc3[C@@H]12	21.8	nt	nt	nt	nt	-2.8
COC(=O)[C@H]1C[C@@]2(C)c3ccccc3N[C@H]2N1	nt	nt	nt	nt	nt	-7.6
O=C(O)c1cc(S(=O)(=O)N2CC3CC(C2)c2cccc(=O)n2C3)ccc1F (configuration not stated)	nt	nt	nt	nt	nt	16.8
O=c1c2ccccc2nc(/C=C/c2ccc([N+](=O)[O-])o2)n1-c1ccc(O)cc1	9.8	9.6	-57.6	74.8*	97.8*	1.6
Cc1cc2c(C(C)C)c(O)c(O)c(C=O)c2c(O)c1-c1c(C)cc2c(C(C)C)c(O)c(O)c(C=O)c2c1O	23.8	44.4	-3.6	nt	92.3*	13.3
COc1ccc(Cc2cn(C)c(N)n2)cc1	nt	nt	nt	nt	nt	-8.8
Cc1cc(N2CCNC[C@H]2C)ccc1N1CCN[C@@H](C)C1	nt	nt	nt	nt	nt	3.0
c1ccc(CCN2CCC3CCNC3C2)cc1 (configuration not stated)	nt	nt	nt	nt	nt	-30.4
O=C1/C(=C/c2ccccc2)C[C@@]2(O)[C@H]3Cc4ccc(O)c5c4[C@@]2(CCN3CC2CC2)C1O5 (some centres not stated)	84.2*	83.2*	85.6*	-16.4	95.2*	nt
c1ccc(Cn2nnnc2C2CN=C(c3ccccc3)c3ccccc3N2)cc1 (configuration not stated)	nt	nt	nt	nt	nt	8.5
C[C@@H]1O[C@@H](O[C@H]2C[C@@H](O)[C@]3(CO)[C@H]4[C@H](O)C[C@]5(C)[C@@H](C6=CC(=O)OC6)CC[C@]5(O)[C@@H]4CC[C@]3(O)C2)[C@H](O)[C@H](O)[C@H]1O	102.6*	93.0*	87.6*	-0.8	5.3	nt
C[C@H]1CCC/C=C/[C@@H]2C[C@H](O)C[C@H]2[C@@H](O)/C=C/C(=O)O1	61.2	57.3	18.2	85.5*	88.3*	22.6
c1ccc(-c2cc(-c3ccccc3)[n+](-c3ccccc3)c(-c3ccccc3)c2)cc1	57.4	65.7*	35.2	72.9*	16.3	16.8
CCOC(=O)[C@]12Cc3cc4ccccc4cc3[C@H]1N(Cc1ccccc1)C(=O)c1ccccc12	35.3	nt	nt	nt	nt	24.6
O=C1NC(=S)NC(=O)C1=Cc1cccc2cc3ccccc3cc12	12.6	-12.2	-11.6	-21.4	99.3*	-27.0
Cc1ccc(-c2cc(-c3ccccc3)cc(-c3ccccc3)[n+]2-c2ccccc2)cc1	97.6*	83.7*	56.4	90.0*	97.8*	74.6*
C[C@H]1[C@H](OC(=O)CCC(=O)NCc2ccc(C(=O)O)cc2)O[C@@H]2O[C@@]3(C)CC[C@H]4[C@H](C)CC[C@@H]1C24OO3	89.1*	71.7*	61.7*	88.5*	81.8	nt
CC(=O)OC1CC2(O)C3CCC4CC(O)CCC4(C)C3CCC2(C)C1C1=CC(=O)OC1 (configuration not stated)	99.0*	87.6*	85.5*	1.4	-23.6	50.4
CC1CC(C)CC(C)C(O)C(C#N)=CC=CCC(C2CCCC2C(=O)O)OC(=O)CC(O)C(C)C1 (configuration not stated)	98.4*	93.6*	94.2*	87.2*	97.4*	75.7*
SMILES	LRH-1 inv ag	SRC3 inh	NCOA1 inh	Gli-Sufu antag	Shn3 inh set2	SRC2 inh
COC1=CC(=O)[C@]2(C=C1OC)OC[C@@H]1Oc3c(ccc4c3C=CC(C)(C)O4)C(=O)[C@@H]12	nt	nt	nt	84.6*	nt	0.6
C=C1C(=O)OC2CC3(C)OC3C3OC3C3=CC(OC3=O)C12 (configuration not stated)	-18.3	-139.5	-130.8	nt	94.2*	-124.3
CC(C)(C)n1nnnc1C1CN=C(c2ccccc2)c2ccccc2N1 (configuration not stated)	nt	nt	nt	nt	nt	-15.9
CCOC(=O)CNC(=O)N1Cc2ccccc2-n2nncc2C1	-0.6	2.8	-23.7	nt	0.6	6.6
c1ccc(Cc2cnc(N3CCNCC3)nc2)cc1	nt	nt	nt	nt	nt	3.1
C[C@H]1O[C@@H](OC2CC[C@]3(C=O)[C@H]4CC[C@]5(C)[C@@H](C6=CC(=O)OC6)CC[C@]5(O)[C@@H]4CC[C@]3(O)C2)CC2OC(C)(C)OC21 (some centres not stated)	98.8*	86.3*	81.2*	12.7	9.0	60.3*
Cc1ccc(OC(=O)N(C)C[C@@H]2OCc3cnnn3CCCC(=O)N([C@@H](C)CO)C[C@@H]2C)cc1	-4.1	7.3	-11.8	nt	-6.8	5.7
C[C@@H]1CNCCN1c1ccc(N2CC[C@@H](O)C2)c(C#N)c1	nt	nt	nt	nt	nt	11.6
O=P1(c2ccccc2)CC=CC1	-26.5	3.8	-9.6	nt	7.7	-36.5
CCCCCc1nc2ccccc2c(=O)n1-c1ccccc1[N+](=O)[O-]	4.2	14.4	-1.9	2.1	28.8	17.9
CC(C)(C)NC(=O)CN1C(=O)[C@@H](Cc2c[nH]c3ccccc23)N=C(c2ccccc2)c2ccccc21	nt	nt	nt	nt	nt	5.0
Cc1c2ccncc2c(C)c2c1[nH]c1ccccc12	64.8	60.3	63.9*	7.3	17.5	nt
N#CC1c2ccccc2-n2nncc2CN1Cc1cc(Cl)cc(Cl)c1 (configuration not stated)	93.3*	90.7*	82.7*	25.5	80.6	85.8*
